# EBV gp42 inh: Epstein-Barr virus gp42 inhibitors, primary screen, biochemical, uHTS, fluorescence polarization; hit rate 0.42% among 220,000; Fluorescence polarization binding assay, mP read-out; inhibition, % (tested at 21.74 µM); Glycoprotein 42 (Epstein-Barr virus (strain AG876)), Q1HVG2; in the data active means inhibition above about 50%
# Target sequence (Q1HVG2 whole entry, looked up): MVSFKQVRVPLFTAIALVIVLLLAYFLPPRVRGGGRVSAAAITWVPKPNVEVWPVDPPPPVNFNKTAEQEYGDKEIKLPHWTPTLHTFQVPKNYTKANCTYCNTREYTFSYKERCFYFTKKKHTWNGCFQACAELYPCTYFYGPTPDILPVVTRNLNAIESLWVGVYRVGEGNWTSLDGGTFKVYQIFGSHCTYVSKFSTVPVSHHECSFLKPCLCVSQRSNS
# MEX-5 binding: MEX-5 zinc finger RNA-binding disruptors – biochemical, C. elegans, fluorescence polarization, MLPCN library, primary screen | MEX-5/FITC-TCR2 RNA binding; active compounds read low | activity score (negative = inhibition of binding), % at 10 µM | hit rate 0.38% among 300,000 | AID 1832, 2009;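 active means inhibition past about -25% in most replicates, and total fluorescence under double the plate's negative control median, limit read from the data; inconclusive means replicates evenly split on the limit, or fluorescence at least double controls; inactive means too little inhibition in most replicates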
# BCLXL inh: inhibitors of human Bcl-xL, primary screen, biochemical, fluorescence polarization, HTS; Bcl-2-like protein 1 (Homo sapiens), Q07817; GST-Bcl-xL / FITC-Bim BH3 peptide fluorescence polarization; inhibition, % at 10.9 µM; hit rate 0.7% among 320,000; AID 2129, 2009;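 active means inhibition above the mean of all tested compounds plus 3 SD, cutoff set per campaign, cut at about 30% in these data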;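 further: inhibitors lower millipolarization by displacing the labeled peptide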
# Target sequence (Q07817 whole entry, looked up): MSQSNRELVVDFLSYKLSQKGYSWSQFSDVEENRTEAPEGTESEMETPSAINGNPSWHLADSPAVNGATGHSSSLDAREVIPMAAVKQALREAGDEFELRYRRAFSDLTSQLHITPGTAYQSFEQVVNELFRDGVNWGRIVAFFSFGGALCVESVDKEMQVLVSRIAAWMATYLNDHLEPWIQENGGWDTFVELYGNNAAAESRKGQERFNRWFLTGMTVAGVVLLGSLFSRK
# GLD-1 RNA inh: GLD-1/TGE RNA complex disruptors, primary screen, biochemical, fluorescence polarization; Female germline-specific tumor suppressor gld-1 (Caenorhabditis elegans), Q17339; purified GLD-1 + fluorescein TGE RNA; inhibition, % at 5.96 µM; hit rate 0.44% among 320,000;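 active means percent inhibition above a per-plate cutoff, the plate mean of test compounds plus 3 SD, cut at about 30% in these data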
# MCL1 BIM primary: inhibitors of MCL1 binding to BIM-BH3, primary screen, biochemical, fluorescence polarization | AID 2057, 2009 | GST-MCL1 / FITC-Bim-BH3 fluorescence polarization | inhibition, % at 10.9 µM | Induced myeloid leukemia cell differentiation protein Mcl-1 (Homo sapiens), Q07820 | hit rate 0.68% among 320,000;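 active means inhibition above the mean inhibition of all tested compounds plus 3 SD, set per campaign, cut at about 40% in these data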;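 further: higher means more loss of mP so more displacement of Bim peptide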
# BCLXL inh confirm: Bcl-xL inhibitors blocking Bim BH3 binding, confirmation, counter-screen for MCL1 inhibitor project, biochemical, fluorescence polarization. shares compounds with MCL1 BIM primary. GST-Bcl-xL / FITC-Bim BH3 peptide FP binding. inhibition, % at 10.9 µM. hit rate 54% among 1,700;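 active means inhibition above a cutoff equal to the mean inhibition of all tested compounds plus 3 SD, cut at about 30% in these data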
# MCL1 inh confirm: inhibitors of MCL1 binding to BIM-BH3, confirmation, biochemical, fluorescence polarization, triplicate | shares compounds with MCL1 BIM primary | inhibition, % at 10.9 µM | GST-MCL1 / FITC-Bim-BH3 fluorescence polarization | hit rate 61% among 1,700;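 active means inhibition above the average of all tested compounds plus 3 SD, cut at about 40% in these data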
# A number is an active result; i = inactive; ? = inconclusive; nt = no result shown; + = active, no number. The list is not random: actives were taken first. Their share in the collection is about 1.3%.
SMILES,EBV gp42 inh,MEX-5 binding,BCLXL inh,GLD-1 RNA inh,MCL1 BIM primary,BCLXL inh confirm,MCL1 inh confirm
COc1ccccc1CNC(=O)/C=C/c1ccc(Br)o1,i,i,i,i,42,i,i
Cc1ccc(S(=O)(=O)CCC(=O)OCC(=O)Nc2cc(C)on2)cc1,i,i,+,183,+,i,i
CCSc1nc2sc3c(c2c(=O)[nH]1)CC(C)(CC)OC3 (centres undefined),i,i,i,i,i,nt,nt
COc1ccc(C2=NN(c3ccc(C=O)cc3)C(c3ccccc3)C2)cc1 (centres undefined),nt,i,i,i,i,nt,nt
Cc1cc2n(c1)CCn1c(C)ccc1-2,i,i,78,i,99,92,135
N#CC1(C#N)C(c2ccccc2)OC23CCCCCC2C1(C#N)C(=N)O3 (centres undefined),i,i,36,i,48,78,101
N#C/C(=C\c1ccc(O)c([N+](=O)[O-])c1)c1nc2ccccc2s1,i,i,nt,nt,nt,nt,nt
CC(Cc1ccccc1)N1C(=O)c2cccc([N+](=O)[O-])c2C1=O (centres undefined),nt,i,146,180,169,i,i
CCCN=C1N/C(=C\c2ccco2)C(=O)N1c1ccccc1,i,i,i,i,i,nt,nt
CC(=O)N/N=C/c1cc(C(C)(C)C)cc(/C=N/NC(C)=O)c1O,67,i,94,156,89,86,115
CC(C)c1ccc(S(=O)(=O)Nc2ccc3c(c2)OCO3)cc1,nt,nt,nt,i,nt,nt,nt
Cc1ccc(-c2ccc(/C=C(\C#N)C(N)=S)n2C)cc1,i,nt,67,i,68,i,i
C=C1C[C@H](O)[C@@H]2[C@H](OC(=O)[C@H]2C)[C@H]2[C@H](C)[C@@H](O)C[C@@H]12,nt,nt,i,i,i,nt,nt
Cn1c(N)c(C(=O)CSc2nc(C3CC3)n(-c3ccccc3)n2)c(=O)[nH]c1=O,nt,nt,i,i,69,i,i
O=C(NC(=S)Nc1cccc2c(O)cccc12)c1ccccc1[N+](=O)[O-],nt,i,31,i,48,i,i
CCOCCCNC(=S)Nc1cc(C)cc(C)c1,i,i,i,i,i,nt,nt
CC(=O)N1N=C(c2ccc(Cl)cc2)CC1c1ccco1 (centres undefined),i,i,i,i,40,i,i
COc1ccc(CCNc2c(N)n(Cc3ccccc3)c(=O)[nH]c2=O)cc1OC,i,i,71,79,96,74,85
Cc1ccc(N(CC(=O)NCc2ccc(F)cc2)S(=O)(=O)c2c(C)n[nH]c2C)cc1,nt,i,i,i,i,nt,nt
CC(=O)c1sc2nc(-c3cccs3)cc(C(F)(F)F)c2c1N,i,-30,63,i,68,74,83
CNc1ccc(Br)cc(C(=O)/C=C/c2ccc(OC)cc2)c1=O,i,i,i,i,i,nt,nt
CC(=O)OCC1=C(C(=O)O)N2C(=O)C(NC(=O)c3ccc(COc4ccc(Cl)cc4)o3)C2SC1 (centres undefined),i,i,i,i,i,nt,nt
O=C(O)c1cccc(-n2cccc2/C=C\[N+](=O)[O-])c1,i,i,i,i,i,nt,nt
COC(=O)c1cc(S(=O)(=O)NC2CCC(C)CC2)cn1C (centres undefined),nt,i,i,i,i,nt,nt
O=C1CC(/C=C/c2ccc([N+](=O)[O-])cc2)=Nc2ccccc2N1,i,nt,i,i,i,nt,nt
SMILES,EBV gp42 inh,MEX-5 binding,BCLXL inh,GLD-1 RNA inh,MCL1 BIM primary,BCLXL inh confirm,MCL1 inh confirm
COc1ccc(NC(=O)/C=C/c2cccc(F)c2)cn1,i,i,75,47,75,54,68
CCOCCCN(C)C1CCN(C(=O)c2oc3ccccc3c2NC(=O)c2cccc([N+](=O)[O-])c2)CC1,nt,i,i,i,i,nt,nt
O=c1oc(-c2ccc(Cl)c(Cl)c2)nn1-c1ccc(C(F)(F)F)cn1,i,i,i,i,i,nt,nt
O=C(NCc1cccnc1)c1cccc(OC2CCN(Cc3ccc(CO)o3)CC2)c1,nt,i,i,i,i,nt,nt
CCCOc1ccc(S(=O)(=O)N2CCCC2)cc1[N+](=O)[O-],i,i,i,i,i,nt,nt
O=C(COc1ncnc2ccccc12)Nc1ccc(S(=O)(=O)N2CCOCC2)cc1,i,i,i,i,i,nt,nt
COc1ccc(C2C(C(C)=O)=C(O)C(=O)N2c2ccccn2)cc1 (centres undefined),nt,i,i,i,i,nt,nt
c1ccc(COc2ccc(Nc3ncnc4nc[nH]c34)cc2)cc1,i,i,i,i,i,nt,nt
Cc1cc(C)c(C(=O)CN2C(=O)C(=O)N(C3CCCC3)C2=O)cc1C,nt,nt,i,i,i,nt,nt
CC(=O)Nc1ccc(NC(=O)C(C)OC(=O)/C(C#N)=C/c2ccc(N(C)C)cc2)cc1 (centres undefined),nt,-26,+,136,+,165,191
CCN(CC)C(=O)CSc1nc2ccccc2c(=O)n1-c1cccc(OC)c1,i,i,i,i,i,nt,nt
CC(C)OCCCn1c(=N)c(C(N)=S)cc2c(=O)n3ccccc3nc21,i,i,83,i,82,70,86
Cc1ccc2nc(-c3ccccc3)cc(C(=O)N(C)CC(=O)Nc3ccccc3Br)c2c1,nt,i,i,i,i,nt,nt
CCn1c(SCc2nc3ccccc3[nH]2)nnc1-c1ccc(OC)cc1,i,i,i,i,i,nt,nt
CSc1nnc(N2C(=O)C(O)=C(C(=O)c3ccco3)C2c2ccc(F)cc2)s1 (centres undefined),nt,i,80,83,71,43,55
Oc1c(C=NCc2ccccc2)sc2ccccc12,i,i,i,i,i,nt,nt
CCc1cc[n+](-c2nc3ccccc3nc2[N-]S(=O)(=O)c2ccc(Br)s2)cc1,58,?,83,i,94,71,87
O=C(O)c1cccc(-n2cccc2/C=C/[N+](=O)[O-])c1,i,-36,44,i,72,41,58
CN(C)CCNC(=O)c1sc2nc(-c3ccccc3)cc(C(F)(F)F)c2c1N,nt,i,i,i,i,nt,nt
Cc1ccc2[nH]c(=O)c3cc(C(=O)NC(C)C)sc3c2c1,nt,i,138,155,167,i,i
CNc1oc(C)nc1S(=O)(=O)c1ccc(C)cc1,i,i,i,i,i,nt,nt
CCOC(=O)N1CCN(c2c(NCCCN3CCCCCC3)c(=O)c2=O)CC1,i,i,i,i,i,nt,nt
Cc1noc(/C=C/N(C)C)c1S(=O)(=O)N1CCCC(C(=O)N2CCCCC2)C1 (centres undefined),i,i,72,32,66,i,i
CC1(C)CCN2CCC(C)(C)c3c(O)ccc1c32,nt,i,141,77,170,i,i
